This passage reports inhibition results from PubChem BioAssay.

Unmarked numbers belong to inactive results. How the calls were made is not given here.

The target in this test is Pantothenate synthetase (Mycobacterium tuberculosis (strain ATCC 25618 / H37Rv)) (UniProt P9WIL5). The test can be described thus: Recombinant Mtb pantothenate synthetase (PanC) inhibitors, coupled enzyme, confirmatory (AID 375).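 Further: 0% = full reaction with vehicle and 100% = no enzyme background.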 The following applies: coupled enzyme assay; at 10 µM, active compounds read high.
Chain of Pantothenate synthetase (Mycobacterium tuberculosis (strain ATCC 25618 / H37Rv)) (P9WIL5 whole entry, looked up): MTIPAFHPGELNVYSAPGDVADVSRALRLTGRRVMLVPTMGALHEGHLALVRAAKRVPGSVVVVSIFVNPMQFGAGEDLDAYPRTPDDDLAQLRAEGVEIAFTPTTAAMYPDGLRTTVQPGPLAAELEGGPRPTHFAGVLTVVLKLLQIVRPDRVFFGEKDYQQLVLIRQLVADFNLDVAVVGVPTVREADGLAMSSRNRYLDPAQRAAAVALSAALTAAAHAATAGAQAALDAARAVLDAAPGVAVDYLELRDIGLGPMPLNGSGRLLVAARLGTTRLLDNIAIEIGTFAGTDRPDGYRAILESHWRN
The inhibition is the relative decrease from the control value, in per cent. As to `CC1CCN(C(=O)Cn2cc3c(n2)CCCC3)CC1`, the inhibition was 0%.

On to `CCOC(=O)CSc1nc2cc(C(=O)NCc3ccco3)ccc2c(=O)n1-c1ccc(F)cc1`, for which the inhibition is 3%. Regarding `OCCN1CCN(CCCN2c3ccccc3Sc3ccc(C(F)(F)F)cc32)CC1`, the inhibition is 2%. Regarding `CCn1cc(C(=O)N2CCCC2)c(=O)c2cc(S(=O)(=O)N3CCOCC3)ccc21`, the inhibition is 0%. As for `Cc1noc(C(=O)Nc2ccc3c(c2)OCO3)c1Cl`, the inhibition was 0%.

Regarding `O=C(Nc1ccc2c(c1)OCCO2)C1CCN(C(=O)c2ccc(F)cc2)CC1`, the inhibition was 0%. For the compound `COC(=O)c1c(NC(=O)CCc2ccc(C)o2)sc(C)c1C`, the inhibition is 1%. As for `COc1ccc(-c2noc(-c3ccccc3C(=O)Nc3cccnc3)n2)cc1`, the inhibition was 0%.

With `COc1ccc(NC(=O)c2ccco2)cc1NC(=O)c1cccs1`, the inhibition was 0%.

Regarding `CCN1CCc2c(C#N)c(N3CCOCC3)nc(NCc3ccccc3)c2C1`, the inhibition is 0%.

Take `Cc1ccc(Nc2cc(C)nc3nnnn23)cc1`: the inhibition was 6%. The result for `Cc1ccc(OCC(O)CN2C(=O)NC(C)(C)C2=O)cc1C` (centres undefined) reads 2%; that for `CCN(CC)C(=O)C1CCCN(Cc2ccc(N(C)C)cc2)C1` (centres undefined), 1%; that for `CC(C)C(c1nnnn1C1CCCC1)N1CCCc2ccccc21` (centres undefined), 0%. Consider `CC1CCc2cc(F)cc3c(O)c(C(=O)NCC4CCCO4)c(=O)n1c23` (centres undefined), for which the inhibition is 2%. On to `COc1ccc(C(=O)Nc2ccc(C)cn2)c(OC)c1`, for which the inhibition was 0%. `CC1CCCCN1CCNC(=O)c1ccc2c(=O)n(CCc3ccccc3)c(=O)[nH]c2c1` (centres undefined): the inhibition is 0%. As for `Cc1nc(SCC#N)c2c(C)c(C)sc2n1`, the inhibition was 0%. The result for `CC(CN1c2ccccc2Sc2ccccc21)N(C)C` (centres undefined) reads 0%; that for `Cc1cccc(-n2ncc3c(N(CCO)CCO)ncnc32)c1`, 0%. In the case of `COc1cc(C(=O)Nc2cccc(-c3nc4cc(C)ccc4o3)c2)cc(OC)c1OC`, the inhibition was 3%. `Nc1nc(Cl)nc2c1ncn2[C@H]1C[C@H](O)[C@@H](CO)O1`: the inhibition is 0%.

Take `CCOC(=O)CSc1nnc([C@H](C)NC(=O)OC(C)(C)C)o1`: the inhibition was 0%. Regarding `Cc1ccc(SC(C)c2nc(-c3ccccc3)no2)cc1` (centres undefined), the inhibition was 0%.

With `CCN(C(=O)c1cccs1)c1nnc(-c2ccncc2)s1`, the inhibition is 0%. In the case of `CN(C=C1C(=O)CC(C)(C)CC1=O)CCN1CCNCC1` it was 1%; in that of `CCOCCCNC(=O)C1CC(=O)N(C2CCCC2)C1` (centres undefined), 2%; in that of `COc1cc(CN2CCN(C(=O)CC(C)C)CC2)cc(OC)c1O`, 0%. Take `Cc1c(O)c(CN2CCCCC2)cc2c3c(c(=O)oc12)CCC3`: the inhibition was 2%. In the case of `O=C(O)CCCNS(=O)(=O)c1ccc(NCc2ccccc2)c(C(=O)O)c1` it was 0%; in that of `N#Cc1c2n(c(=O)[nH]c1=O)CCCCC2`, 0%.

`Cc1ccc(-n2c(=O)c3sccc3n(CC(=O)NCc3ccco3)c2=O)cc1`: the inhibition is 0%.

Take `Cc1c(C(=O)NC2CCCc3ccccc32)oc2ccc(S(=O)(=O)N3CCOCC3)cc12` (centres undefined): the inhibition is 6%. For `O=C(Nc1ccc(CN2CCOCC2)cc1)c1cc2ccccn2n1`, the inhibition was 0%. In the case of `CN(Cc1ccccc1)Cc1c[nH]c2ccccc12`, the inhibition is 0%. Regarding `C=CCn1c(SCc2ccc(C#N)cc2)nnc1-c1cccc(Cl)c1`, the inhibition was 1%. In the case of `Cc1nnc(SCC2=C(C(=O)O)N3C(=O)[C@@H](NC(=O)Cn4cnnn4)[C@H]3SC2)s1` it was 0%; in that of `CCN(CC)CCNC(=O)c1cc(S(C)(=O)=O)ccc1OC`, 0%. Consider `Nc1nc(N2CCCCC2)nc(N(c2ccccc2)c2ccccc2)n1`, for which the inhibition is 3%.
